Several values for one entry are separate records, joined by “and”; a condition that tells them apart may be missing. Identical values can stand only once. Results filed as inconclusive are left out. A number with no mark means an inactive call. Activity calls are given as the source filed them. Unless noted, calls follow the shape of the dose curve; as a rule, active = well fitted curve in the direction sought with a large enough effect in the repeat runs; inconclusive = weak or mixed curves; inactive = no such curve, though single readings can be large; an effect the other way counts as inactive or inconclusive.

For assay [1], the target named is Luciferin 4-monooxygenase (Photinus pyralis) (UniProt P08659). The assay is described as follows: qHTS assay to identify small molecule inhibitors of firefly luciferase (AID 1224835). Also: series mostly up to about 120 µM; nearly all actives have a fitted effect of over 25% in size. Summed up:
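Quantitative HTS format; KM concentrations of both substrates. Purified P. pyralis FLuc activity quantified from luminescence images.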
(In general: Quantitative high-throughput screening tests each substance at several concentrations.)

A short description of assay [2]: qHTS assay to identify small molecule agonists of the constitutive androstane receptor (CAR) signaling pathway - cell viability counter screen (AID 1224836). Also: series mostly up to about 92 µM; nearly all actives have a fitted effect of over 45% in size. A digest of the protocol:
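Cell viability multiplexed with the CAR agonist screen: CellTiter-Fluor fluorescence after 23 hr at 37 C. HepG2-CYP2B6-hCAR cells got compounds at 15 concentrations with PK11195 at 0.75 uM final.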

In assay [3] the target is Nuclear receptor subfamily 1 group I member 3 (Homo sapiens) (UniProt Q14994). The assay can be described thus: qHTS assay to identify small molecule antagonists of the constitutive androstane receptor (CAR) signaling pathway (AID 1224838).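 Also: HepG2 cells stably expressing hCAR with CYP2B6 luciferase reporter stimulated by CITCO; nearly all actives have a fitted effect of over 40% in size.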 Also: potency is read from the fitted curve at half-maximal effect. A digest of the protocol:
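Reporter luminescence was quantified after 24 h exposure of hCAR/CYP2B6-2.2kb double-stable HepG2 cells to compounds at 15 concentrations in the presence of 50 nM CITCO final.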

Assay [4] shares this target. The assay is described as follows: qHTS assay to identify small molecule agonists of the constitutive androstane receptor (CAR) signaling pathway (AID 1224839). Also: nearly all actives have a fitted effect of over 15% in size. Also: potency is read from the fitted curve at half-maximal effect. A digest of the protocol: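 Luminescent ONE-Glo read-out after 24 hr, 37 C exposure of double-stable HepG2-CYP2B6-hCAR reporter cells to a 15-point compound series, in the presence of 0.75 uM PK11195 (final).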

The nature of assay [5]: qHTS assay to identify small molecule antagonists of the estrogen related receptor signaling pathway with the pleiotropic PPARgamma coactivator (PGC) from Tox21 10K library - cell viability counter screen (AID 1224840; active = well fitted cell-killing curve with a large enough effect in the repeat runs, not every such curve was filed as active; also: nearly all actives have a fitted effect of over 40% in size; also: potency is read from the fitted curve at half-maximal effect). A digest of the protocol: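 Here the PGC/ERR cells serve as a cytotoxicity control: they are exposed to compounds for 17.5 hours at 37 C, and live-cell signal is quantified using CellTiter-Fluor fluorescence.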

Assay [6] can be described thus: qHTS assay to identify small molecule agonists of the hypoxia (HIF-1) signaling pathway - cell viability counter screen (AID 1224844; calls by dose curve; also: nearly all actives have a fitted effect of over 50% in size; also: potency is read from the fitted curve at half-maximal effect). Summed up: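 Multiplexed with the HRE beta-lactamase assay, this viability read used CellTiter-Glo luminescence (30 min, RT) on HRE-bla ME-180 cells treated 17 hrs with compounds in 0.5% dialyzed FBS medium.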
Assay [7] deals with Thyrotropin receptor (Homo sapiens) (UniProt P16473). The assay is described as follows: qHTS assay to identify small molecule agonists of the thyroid stimulating hormone receptor (TSHR) signaling pathway (AID 1224843; calls by dose curve; also: nearly all actives have a fitted effect of over 45% in size). A digest of the protocol:
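Cell line HEK293 with TSHR; density 800/well. Exposure 30 min RT. Readout HTRF cAMP (cAMP-d2/anti-cAMP-cryptate), 1 h RT before reading.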

Assay [8] is described as follows: qHTS assay to identify small molecule antagonists of the constitutive androstane receptor (CAR) signaling pathway - cell viability counter screen (AID 1224837). Also: nearly all actives have a fitted effect of over 45% in size. Also: potency is read from the fitted curve at half-maximal effect. A digest of the protocol: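 Using CellTiter-Fluor, viability is scored in HepG2 cells stably carrying hCAR and a 2.2kb CYP2B6 reporter after 23 hr compound exposure across 15 concentrations, with CITCO present at 50 nM.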

Assay [9] can be described thus: qHTS assay to identify small molecule agonists of the estrogen related receptor signaling pathway with the pleiotropic PPARgamma coactivator (PGC) from Tox21 10K library (AID 1224842). Also: nearly all actives have a fitted effect of over 15% in size. Summed up: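 PGC/ERR reporter cells (NTP line) were seeded 2,000 per well, rested 6 h at 37 C/5% CO2, then pin-dosed with compounds in DMSO for 18 h at 37 C; luciferase read by One-Glo luminescence after 30 min at room temperature.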

Assay [10] in a line: qHTS assay to identify small molecule antagonists of the estrogen related receptor signaling pathway with the pleiotropic PPARgamma coactivator (PGC) from Tox21 10K library (AID 1224841; call rule not given here; also: actives are mostly falling curves and most rising ones were filed inactive; nearly all actives have a fitted effect of over 50% in size; also: potency is read from the fitted curve at half-maximal effect). A digest of the protocol:
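Each well held 2,000 PGC/ERR cells, pre-incubated six hours (37 C, 5% CO2). Test substances in DMSO were added by pin tool and left for 18 h at 37 C before luciferase detection by One-Glo.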

Thyrotropin receptor (Homo sapiens), sequence (P16473 whole entry, looked up): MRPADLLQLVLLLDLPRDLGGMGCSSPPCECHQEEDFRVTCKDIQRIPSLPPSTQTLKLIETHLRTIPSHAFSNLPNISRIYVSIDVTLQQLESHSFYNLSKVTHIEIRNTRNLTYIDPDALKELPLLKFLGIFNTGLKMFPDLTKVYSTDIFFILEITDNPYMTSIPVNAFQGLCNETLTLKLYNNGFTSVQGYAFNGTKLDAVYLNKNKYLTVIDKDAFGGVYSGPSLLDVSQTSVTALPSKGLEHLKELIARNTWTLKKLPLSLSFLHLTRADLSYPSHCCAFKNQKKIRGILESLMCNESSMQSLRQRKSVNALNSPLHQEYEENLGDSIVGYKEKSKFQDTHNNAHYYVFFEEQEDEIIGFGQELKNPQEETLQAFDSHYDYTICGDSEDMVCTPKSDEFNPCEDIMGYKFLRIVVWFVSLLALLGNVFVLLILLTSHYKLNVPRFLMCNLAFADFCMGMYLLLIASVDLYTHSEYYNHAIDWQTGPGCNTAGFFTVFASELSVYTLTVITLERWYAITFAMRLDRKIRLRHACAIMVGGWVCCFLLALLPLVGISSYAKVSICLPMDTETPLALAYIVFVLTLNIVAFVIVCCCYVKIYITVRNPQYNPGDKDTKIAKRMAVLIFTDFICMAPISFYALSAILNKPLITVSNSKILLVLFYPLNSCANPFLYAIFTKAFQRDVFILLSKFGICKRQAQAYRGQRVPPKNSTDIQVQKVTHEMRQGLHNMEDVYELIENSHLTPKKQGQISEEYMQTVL
Luciferin 4-monooxygenase (Photinus pyralis), sequence (P08659 whole entry, looked up): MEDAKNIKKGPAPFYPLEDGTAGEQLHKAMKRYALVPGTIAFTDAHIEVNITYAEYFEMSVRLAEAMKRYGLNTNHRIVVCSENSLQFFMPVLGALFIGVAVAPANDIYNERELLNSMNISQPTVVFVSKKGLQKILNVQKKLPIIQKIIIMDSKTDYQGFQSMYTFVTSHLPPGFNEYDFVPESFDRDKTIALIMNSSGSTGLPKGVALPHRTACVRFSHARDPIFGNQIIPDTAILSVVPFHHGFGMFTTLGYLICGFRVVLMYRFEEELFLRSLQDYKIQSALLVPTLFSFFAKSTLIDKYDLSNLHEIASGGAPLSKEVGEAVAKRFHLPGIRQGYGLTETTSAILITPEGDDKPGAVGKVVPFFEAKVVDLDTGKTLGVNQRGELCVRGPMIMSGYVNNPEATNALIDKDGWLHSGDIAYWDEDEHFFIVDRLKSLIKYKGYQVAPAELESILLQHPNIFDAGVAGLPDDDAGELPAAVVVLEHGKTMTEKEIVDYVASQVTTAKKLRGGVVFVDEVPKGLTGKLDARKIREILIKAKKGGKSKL
Nuclear receptor subfamily 1 group I member 3 (Homo sapiens), sequence (Q14994 whole entry, looked up): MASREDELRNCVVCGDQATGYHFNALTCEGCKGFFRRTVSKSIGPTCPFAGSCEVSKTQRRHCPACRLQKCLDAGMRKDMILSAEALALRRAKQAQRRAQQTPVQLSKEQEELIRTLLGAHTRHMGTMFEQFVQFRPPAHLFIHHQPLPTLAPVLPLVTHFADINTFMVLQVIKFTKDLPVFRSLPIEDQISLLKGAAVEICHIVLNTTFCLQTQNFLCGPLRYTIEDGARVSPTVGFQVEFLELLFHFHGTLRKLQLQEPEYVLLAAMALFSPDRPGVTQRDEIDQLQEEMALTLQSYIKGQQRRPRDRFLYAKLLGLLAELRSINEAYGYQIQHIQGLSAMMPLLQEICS

`CCOc1ccc(C(C)(C)COCc2cccc(Oc3ccccc3)c2)cc1`: the Potency result in assay [1], in assay [2], in [3], in assay [5] and in assay [6] was “inactive” each time. The Potency in assay [4] is 6.11 µM (active).

In the case of `CCCC(=O)Cl`, the Potency result in [1], in [2], in assay [5] and in [7] was “inactive” each time.

`COP(=S)(Oc1cc(Cl)c(Br)cc1Cl)c1ccccc1` (stereo unspecified): the Potency entry in assay [1], in assay [8], in [3], in [5] and in assay [9] was “inactive” each time. The Potency in assay [4] was 30.6 µM (active).

With `Cn1sc(Cl)cc1=O`, the Potency entry in assay [1], in assay [8], in assay [3], in assay [4], in assay [10] and in [9] was “inactive” in each case. For the same molecule, the Potency result in assay [7] and in [6] was “inactive” throughout.

In the case of `O=[N+]([O-])c1ccc(F)c([N+](=O)[O-])c1`, the Potency result in assay [1], in assay [3], in assay [4] and in assay [9] was “inactive” throughout. Besides, the Potency in assay [8] was 34.7 µM (active); in assay [5], 55 µM (active); in assay [10], 49 µM (active); in [6] it was 12.4 µM (active).

As to `O=C1C(Cl)C(CCl)CN1c1cccc(C(F)(F)F)c1` (stereo unspecified), the Potency result in assay [1], in [8], in assay [3], in assay [4], in assay [5] and in [9] was “inactive” in each case. Besides, the Potency entry in assay [6] is “inactive”.

For `COC1=CC(=O)O[C@@H](CCc2ccccc2)C1`, the Potency entry in [1], in assay [8], in assay [3], in assay [5], in assay [9] and in [7] was “inactive” throughout. Also, the Potency in assay [4] was 56.7 µM (active).

Consider `C=CCOC(C)=O`, for which the Potency entry in assay [1], in assay [8], in assay [5], in assay [7] and in [6] was “inactive” throughout.

As to `Clc1cc(Cl)c(Cl)c(Cl)c1`, the Potency result in [1], in assay [8], in assay [3], in assay [4], in [7] and in [6] was “inactive” throughout.

Take `CCOP(=O)(OCC)SCCSCC`: the Potency entry in assay [1], in assay [2], in assay [5], in assay [10], in [9] and in [7] was “inactive” each time. In assay [6], the Potency result was “inactive”.

Turning to `Cc1ccc2ccccc2c1`, the Potency entry in assay [1], in assay [2], in assay [5], in [10], in [9] and in [6] was “inactive” each time.

Regarding `CCOC(=O)CBr`, the Potency entry in assay [1], in assay [8], in [3], in assay [4], in [5] and in assay [6] was “inactive” throughout.

With `CC(c1ccc(O)cc1)(c1ccc(O)cc1)c1ccc(O)cc1`, the Potency result in assay [1], in assay [8], in [4], in assay [9] and in assay [6] was “inactive” each time. Further, the Potency in assay [3] is 9.69 µM (active); in [10], 54.5 µM (active).

For `Cc1cc(=O)[nH]o1`, the Potency entry in [1], in [2], in assay [7] and in assay [6] was “inactive” throughout.

`O=S(=O)(O)C(F)(F)C(F)(F)C(F)(F)C(F)(F)F`: the Potency result in [1], in assay [8], in assay [5], in assay [9] and in assay [6] was “inactive” throughout. Besides, the Potency in [4] is 32.5 µM (active).

For `CN1C(=O)NC(=O)C(C)(C2=CCCCC2)C1=O` (stereo unspecified), the Potency result in assay [1], in assay [8], in [4] and in [6] was “inactive” throughout.

Turning to `CCCCCCCCCCOC(=O)c1ccccc1C(=O)OCCCCCCCCCC`, the Potency result in assay [1], in assay [8], in [3], in [4], in assay [5] and in assay [10] was “inactive” throughout. The Potency result in assay [9], in [7] and in assay [6] was “inactive” each time.

For the molecule `CCOP(=S)(OCC)Oc1nc(Cl)c(Cl)cc1Cl`, the Potency result in [1], in [8], in assay [3], in assay [5] and in assay [6] was “inactive” throughout. In addition, the Potency in [4] is 27.4 µM (active) and 30.6 µM (active).

As to `CCCCN(N=O)C(=N)N[N+](=O)[O-]`, the Potency entry in assay [1], in assay [8], in assay [4], in assay [5] and in assay [7] was “inactive” throughout. Moreover, the Potency in [3] was 31.3 µM (active).

As to `NS(=O)(=O)C(F)(F)C(F)(F)C(F)(F)C(F)(F)C(F)(F)C(F)(F)C(F)(F)C(F)(F)F`, the Potency entry in assay [1], in assay [8], in assay [3], in assay [4], in [5] and in [7] was “inactive” in each case.

On to `CN(N=O)c1ccc([N+](=O)[O-])cc1`, for which the Potency result in assay [1], in [8], in assay [3], in assay [5] and in assay [6] was “inactive” throughout.

For the molecule `CCOP(=S)(OCC)SCn1nnc2ccccc2c1=O`, the Potency entry in assay [1], in assay [8], in assay [3], in assay [9], in assay [7] and in assay [6] was “inactive” each time. The Potency in [4] was 24.3 µM (active).
